Source: PubChem
JMJD2A Tudor inh = JMJD2A Tudor domain (human) inhibition; O75164; AlphaScreen JMJD2A-Tudor / H3K4me3 peptide binding; Potency, µM (doses to about 114 µM), hits mostly inhibitors; 390,000 tested, 4.4% active; AID 504339; further: nearly all actives have a fitted effect of over 50% in size
Target sequence (O75164 whole entry, looked up, the tested form may be a part): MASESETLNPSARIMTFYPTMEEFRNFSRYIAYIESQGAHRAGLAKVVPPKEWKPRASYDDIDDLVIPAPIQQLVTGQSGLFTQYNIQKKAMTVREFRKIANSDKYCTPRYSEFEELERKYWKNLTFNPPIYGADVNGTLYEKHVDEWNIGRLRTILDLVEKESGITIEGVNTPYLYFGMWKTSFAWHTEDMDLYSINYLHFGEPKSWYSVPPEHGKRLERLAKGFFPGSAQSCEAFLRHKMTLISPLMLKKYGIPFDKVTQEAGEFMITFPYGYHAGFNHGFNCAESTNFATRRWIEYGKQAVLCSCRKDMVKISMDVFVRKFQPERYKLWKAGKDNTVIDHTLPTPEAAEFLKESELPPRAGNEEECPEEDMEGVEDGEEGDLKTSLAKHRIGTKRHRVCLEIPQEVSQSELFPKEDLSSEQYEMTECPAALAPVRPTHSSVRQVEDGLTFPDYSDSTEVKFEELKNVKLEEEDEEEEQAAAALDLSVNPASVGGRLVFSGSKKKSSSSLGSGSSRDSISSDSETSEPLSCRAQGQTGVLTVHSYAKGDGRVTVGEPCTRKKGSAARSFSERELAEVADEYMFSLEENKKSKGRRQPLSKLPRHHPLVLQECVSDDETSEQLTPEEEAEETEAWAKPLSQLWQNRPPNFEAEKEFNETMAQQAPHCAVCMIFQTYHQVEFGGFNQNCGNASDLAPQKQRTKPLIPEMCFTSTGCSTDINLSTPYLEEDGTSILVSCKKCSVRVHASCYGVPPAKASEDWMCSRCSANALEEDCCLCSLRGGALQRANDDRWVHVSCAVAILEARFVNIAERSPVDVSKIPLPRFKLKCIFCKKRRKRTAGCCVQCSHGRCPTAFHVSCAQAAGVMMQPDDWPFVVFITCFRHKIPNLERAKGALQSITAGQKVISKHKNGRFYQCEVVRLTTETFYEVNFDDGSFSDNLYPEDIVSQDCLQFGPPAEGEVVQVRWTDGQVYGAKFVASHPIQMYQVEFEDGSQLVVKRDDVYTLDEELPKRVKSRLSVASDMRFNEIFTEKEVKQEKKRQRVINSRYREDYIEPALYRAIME
G9a inh = inhibitors of human histone lysine methyltransferase G9a | Potency, µM (series often up to 102 µM), most hits filed as inhibitors | 350,000 tested, 8.8% active | AID 504332 | G9a H3K9 monomethylation, AlphaScreen, 2 h | Q96KQ7; further: nearly all actives have a fitted effect of over 75% in size
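Using a bead-based AlphaScreen, monomethylated H3K9 product from 2 h room-temperature reactions (G9a 20 nM, peptide 500 nM, SAM 20 uM) was detected with 0.5 ug/mL rabbit anti-H3K9me1 antibody.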
HP1b chromo inh = blocks HP1-beta chromodomain binding to methylated histone tails | AlphaScreen HP1-beta / biotin-H3K9me3 peptide binding | Potency, µM (top dose mostly 114 µM), most hits filed as inhibitors | 390,000 tested, 0.56% active; further: nearly all actives have a fitted effect of over 70% in size
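HP1-beta protein (50 nM final) preincubated 30 min at room temperature with biotinylated H3(1-18)K9me3 peptide (50 nM) in PBS pH 7.4, 0.01% Tween-20, then compound added for 30 min. AlphaScreen streptavidin donor/nickel chelate acceptor beads (10 ug/mL final), 30 min dark, luminescence read.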
TDP1 inh = TDP1 (human) enzyme inhibition; Q9NUW8; recombinant TDP1, AlphaScreen DNA substrate cleavage; Potency, µM (doses to about 130 µM), actives largely listed as inhibitors; 350,000 tested, 0.28% active; AID 485290; further: nearly all actives have a fitted effect of over 40% in size
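Enzyme-compound mixtures sat 15 min at room temperature, followed by a 5 min reaction with 15 nM final substrate and 10 min with AlphaScreen beads. Recombinant human Tdp1 was used at 1 nM final.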
BAZ2B block = inhibitors of human BAZ2B bromodomain. Q9UIF8. AlphaScreen BAZ2B-H3K14Ac peptide displacement. Potency, µM (titrated, usually from 114 µM), hits mostly inhibitors. 360,000 tested, 4.4% active; further: nearly all actives have a fitted effect of over 60% in size
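Multi-concentration screen (max 110 uM) measuring displacement of acetylated histone H3 peptide from BAZ2B by AlphaScreen, using 50 nM protein, 50 nM peptide and 10 ug/mL streptavidin donor plus Ni-chelate acceptor beads.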
Sfp PPTase inh = Sfp phosphopantetheinyl transferase inhibition; Biochemical Sfp PPTase activity, qHTS; Potency, µM, most hits filed as inhibitors; 310,000 tested, 3.5% active;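 further: the enzyme is Sfp with the accession as filed and its product quenches rhodamine fluorescence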
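Sfp 15 nM + cpd, 15 min RT; start w/ rhodamine-CoA 5 uM, BHQ-2-YbbR 12.5 uM (final); 50 mM Hepes pH 7.6, 10 mM MgCl2, 0.01% NP-40, 0.01% BSA; read 525/598 nm at 0 and 30 min.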
Numbers stand for hits; . = inactive; ? = inconclusive; / = no result given; ! = not confirmed by another sample; [ ] = remark or other dose. Only some compounds are listed: those with a hit (about 12% of all), similar ones and a draw of the others. The call rests on the fitted dose curve; in most records, active means well fitted curve in the direction sought with a large enough effect; inconclusive means small, poorly fitted or top-dose-only effect, or another doubt; inactive means no such curve, though single readings can be large; an effect the other way counts as inactive or inconclusive.

SMILES	JMJD2A Tudor inh	G9a inh	HP1b chromo inh	TDP1 inh	BAZ2B block	Sfp PPTase inh
O=C(N/N=C(\c1ccccc1)c1ccccn1)c1cccc([N+](=O)[O-])c1	?	.	.	.	25.1µM	.
O=c1oc2c(CN3CCOCC3)c(O)ccc2cc1-c1ccccc1	.	.	.	.	.	/
Cc1ccc(CS(=O)Cc2ccc(C(=O)NCc3ccccc3Cl)o2)cc1 (stereo not given)	.	79µM!	.	.	.	.
COc1ccccc1NS(=O)(=O)c1ccc(O)c(NC(=S)NCC2CCCO2)c1 (stereo not given)	.	/	?	.	.	25.1µM
Cc1ccc(NS(=O)(=O)c2ccc3c(c2)CCO3)cc1C	.	/	/	.	/	/
CCOc1ccc(-c2csc(Cn3c(CN4CCN(C)CC4)nc4ccccc4c3=O)n2)cc1	22.4µM	22.4µM	?	.	?	?
O=c1[nH]c(=O)n(Cc2ccccc2)c2nc(-c3ccco3)cc(C(F)(F)F)c12	.	.	.	.	.	.
CN(C)S(=O)(=O)c1ccc(C(=O)Nc2nnc(SCc3ccccc3)s2)cc1	.	.	.	.	.	.
Nc1n[nH]c(N)c1N=Nc1ccc2c(c1)OCO2	?	.	.	.	40µM	.
COc1ccc(N(C)S(=O)(=O)c2cccc(C(=O)N3CCN(c4cccc(C)c4C)CC3)c2)cc1	.	/	.	/	/	/
CCOc1ccccc1Nc1nc(N)nc(CN(C)C2CCCCC2)n1	50.1µM	.	.	.	17.8µM	.
Cc1nc2ccc(C(=O)N/N=C/c3cc([N+](=O)[O-])ccc3O)cc2[nH]1	56µM	.	.	.	35µM	.
COc1ccc2nc(N)sc2c1	.	.[12.7 µM]	.	.	.	.
Cc1nn(-c2ccccc2)c(Cl)c1C1C(C#N)=C(N)Oc2c1c(C)nn2-c1ccccc1 (stereo not given)	?	/	.	.	?	.
O=C(N/N=C/c1ccc(-c2ccc(Cl)c(C(=O)O)c2)o1)c1cc2c(ccc3ccccc32)o1	.[11.4 µM]	/	?	.	28µM	?
COC(=O)[C@H](Cc1ccccc1)NC(=O)O[C@@H]1Cc2cc(OC)ccc2O[C@H]1c1cccc(OC)c1	/	/	/	.	/	?
O=C(NCc1cccc(F)c1)c1ccc(N2C(=O)Cn3c(cc4sccc43)C2=O)cc1	79µM	.	.	.	.	.
CCOc1ccc(CCNC(=O)c2ccc(Cl)c(S(=O)(=O)N3CCOCC3)c2)cc1OCC	?	56.2µM	?	/	56.2µM	/
COc1cccc(/C=C2\SC(=S)N(CCC(=O)N3CCCCC3CCO)C2=O)c1 (stereo not given)	?	56µM	?	.	32µM	.
CC(C)(C)OC(=O)Cc1nnc(C(C(=O)OCc2ccccc2)c2ccccc2)s1 (stereo not given)	.	/	/	.	/	/
CCc1nnc(NC(=O)C(CC)CC)s1	.	.[12.7 µM]	.	.	.	.
O=C1CC(=O)CC(c2ccccc2)C1	.	.	.	.	.	.
COc1ccc(CNC(=O)CCNS(=O)(=O)c2ccc(Br)s2)cc1	79µM	.	.	.	.	.
O=C(CN1C(=O)NC2(CCCC2)C1=O)N1CCc2ccccc2C1	.	.	.	.	.	.
O=C(CSc1nncs1)Nc1ccc2[nH]c(=O)[nH]c2c1	.	11µM	.	/	.	/
SMILES	JMJD2A Tudor inh	G9a inh	HP1b chromo inh	TDP1 inh	BAZ2B block	Sfp PPTase inh
CC(C)NC(=O)N(C)C[C@H]1Oc2c(NC(=O)c3ccc(-c4nccs4)cc3)cccc2C(=O)N([C@@H](C)CO)C[C@H]1C	.	/	.	.	/	/
COc1cc(/C=N/Nc2ccccc2)ccc1O	.	14.1µM	.	/	.	.
CCOC(=O)c1c(NC(=O)CSc2ncnc3ccccc23)sc(C)c1C	.	.	.	.	.	?
COc1cc2c(cc1OC)C(c1ccc(-c3ccc(Cl)c(Cl)c3)o1)=NCC2	18µM	14µM	?	.	?	20µM
O=C(NC1(C(F)(F)F)C(=O)Nc2c1c(=O)[nH]c(=O)n2CCc1ccccc1)c1ccc(Cl)cc1 (stereo not given)	.	.	.	.	.	/
CCNc1ccc(C(=O)OCC)cc1NC(=O)c1cccc(S(=O)(=O)N(C)c2ccccc2)c1	.	.	.	.	.	.
CCN1C(=O)C(NC(C)=O)c2cc(OC)ccc21 (stereo not given)	.	50µM	.	.	.	.
Cn1cccc1CC(=O)N/N=C/c1cc([N+](=O)[O-])ccc1Cl	.	44.7µM	.	.	?	.
CN(C)CCCNCC(=O)c1c(-c2ccccc2)n(C)c2ccccc12	4.47µM	.	?	/	.	39.8µM
COc1cc2[nH]c(=O)n(Cc3ccc(C(=O)NCCCN4CCN(C)CC4)cc3)c(=O)c2cc1OC	.	.	.	.	.	.
CC(C)(C)c1ccc(C2(C)NC(=O)N(CC(=O)NC3CCS(=O)(=O)C3)C2=O)cc1 (stereo not given)	.	.	.	.	.	/
Cc1nc2ccccc2nc1N/N=C/c1ccc(O)cc1	.	/	.	.	?	.
COc1ccc(C(=O)N2CCC3(CC2)CN(c2ccc(-c4ccccc4)cc2)C3)cc1	/	.[12.7 µM]	/	/	/	.
COc1ccc(C2c3ccc4ccccc4c3Oc3ncn(CCCO)c(=N)c32)cc1 (stereo not given)	.	.	.	/	71µM	?
Cc1nn(-c2ccccc2)c(N2CCCC2)c1/C=N/Nc1ccc(S(=O)(=O)Nc2ccccc2)cc1[N+](=O)[O-]	5.01µM	?	?	.	?	.
CCN(CC)C(=O)Cn1cc(S(=O)(=O)CC(=O)Nc2ccc(C(N)=O)cc2)c2ccccc21	.	45µM	.	.	.	.
CC(=O)Nc1ccc(NC(=O)CCCSc2nc3ccccc3[nH]2)cc1	.	.[12.7 µM]	.	.	.	.
COc1ccc(C(Sc2ccccc2)c2ccccc2)cc1OC (stereo not given)	.	.[2.33 µM]	.	/	.	/
O=C(O)c1cc(NC(=O)c2ccc3c(c2)C(=O)N(Cc2ccccc2)C3=O)cc(C(=O)O)c1	.	/	.	.	?	.
C[C@@H]1CN([C@@H](C)CO)C(=O)c2cc(NC(=O)Nc3ccc(F)cc3)ccc2O[C@@H]1CN(C)Cc1ccc(Oc2ccccc2)cc1	?	/	.	.	/	/
COc1ccc(C2CC(=O)Oc3c(C(CCN4CCCC(C)C4)c4cc(OC)c(OC)c(OC)c4)c(OC)cc(OC)c32)cc1 (stereo not given)	?	/	.	.	/	.
Cc1c(NC(=O)OCCNC(=O)Nc2ccccc2)sc(=S)n1C	.	?	.	.	.	.
COc1ccc(C(=O)NCCc2nnc3ccc(SCC(=O)N4CCOCC4)nn23)cc1	.	/	.	.	.	.
O=C(NC1CCCC1)C(c1ccncc1)N(C(=O)c1csnn1)c1cccc(F)c1 (stereo not given)	.	.	.	.[0.0935 µM]	.	.
c1ccc([C@@H]2CN3CCSC3=N2)cc1	/	.[21.5 µM]	/	.[21 µM]	/	.
SMILES	JMJD2A Tudor inh	G9a inh	HP1b chromo inh	TDP1 inh	BAZ2B block	Sfp PPTase inh
COc1cc(/C=N/NC(=O)c2ccncc2)ccc1OCCN1CCCCC1	.	.	.	.	.	.
COc1ccc(S(=O)(=O)N2CCSC2c2ccccc2)cc1 (stereo not given)	.	.[12.7 µM]	.	.	.	.
CSc1nc(C)cc(C)c1C#N	.	.	.	.	.	.
COc1ccc(N2C(=O)CC(Sc3nc4ccccc4s3)C2=O)cc1OC (stereo not given)	.	32µM	.	.	.	.
CC(C)(C)c1ccc(C2=NC(=O)C(CC(=O)O)S2)cc1 (stereo not given)	.	50µM	.	.	?	50µM
CC1=CCC(C(=O)O)C(C(=O)Nc2ccc(-c3nc4ccc(C)cc4s3)cc2)C1 (stereo not given)	?	/	.	25.1µM	?	.
O=C(C=C(O)c1ccc(Cl)cc1)C(=O)NNC(=O)C(O)(c1ccccc1)c1ccccc1	?	/	.	/	/	/
